Reference: the supplement of paper PMC4466140

Biological target: AgAbp1
Assay: SPOT peptide array binding signal intensity (averaged, normalized) (arbitrary units (background-subtracted, floor 0; scale differs between SH3 domains)); higher = stronger binding of the SH3 domain to the peptide
How it was run: (§1)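 GST-fused SH3 domains from four yeast species were expressed in E. coli BL21(DE3), purified on glutathione Sepharose and incubated at 10 μg/ml overnight at 4°C in TBS-based blocking buffer on cellulose membranes carrying synthetic 15-mer peptides, with cysteines replaced by serines. Bound protein was detected with anti-GST antibody, an HRP anti-mouse secondary and luminol, then imaged and quantified with Genespotter. Binding signal is the normalized, background-subtracted spot intensity averaged over replicates, in arbitrary units that differ between domains.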

| Binder | SPOT peptide array binding signal intensity |
| --- | --- |
| NQARKPFLLPATELS | ≤ 0 |

Biological target: AgBbc1
Assay: as above
How it was run: as §1

| Binder | SPOT peptide array binding signal intensity |
| --- | --- |
| NQARKPFLLPATELS | ≤ 0 |

Biological target: AgBem1-D1
Assay: as above
How it was run: as §1

| Binder | SPOT peptide array binding signal intensity |
| --- | --- |
| NQARKPFLLPATELS | 23.5 |

Biological target: AgBzz1-D1
Assay: as above
How it was run: as §1

| Binder | SPOT peptide array binding signal intensity |
| --- | --- |
| NQARKPFLLPATELS | 19 |

Biological target: AgBzz1-D2
Assay: as above
How it was run: as §1

| Binder | SPOT peptide array binding signal intensity |
| --- | --- |
| NQARKPFLLPATELS | 16.5 |

Biological target: AgCyk3
Assay: as above
How it was run: as §1

| Binder | SPOT peptide array binding signal intensity |
| --- | --- |
| NQARKPFLLPATELS | ≤ 0 |

Biological target: AgFus1
Assay: as above
How it was run: as §1

| Binder | SPOT peptide array binding signal intensity |
| --- | --- |
| NQARKPFLLPATELS | ≤ 0 |

Biological target: AgHof1
Assay: as above
How it was run: as §1

| Binder | SPOT peptide array binding signal intensity |
| --- | --- |
| NQARKPFLLPATELS | 11.8 |

Biological target: AgHse1
Assay: as above
How it was run: as §1

| Binder | SPOT peptide array binding signal intensity |
| --- | --- |
| NQARKPFLLPATELS | 454 |

Biological target: AgLsb1
Assay: as above
How it was run: as §1

| Binder | SPOT peptide array binding signal intensity |
| --- | --- |
| NQARKPFLLPATELS | 295 |

Biological target: AgLsb4
Assay: as above
How it was run: as §1

| Binder | SPOT peptide array binding signal intensity |
| --- | --- |
| NQARKPFLLPATELS | ≤ 0 |

Biological target: AgMyo5
Assay: as above
How it was run: as §1

| Binder | SPOT peptide array binding signal intensity |
| --- | --- |
| NQARKPFLLPATELS | 2 |

Biological target: AgNbp2
Assay: as above
How it was run: as §1

| Binder | SPOT peptide array binding signal intensity |
| --- | --- |
| NQARKPFLLPATELS | 5 |

Biological target: AgRvs167
Assay: as above
How it was run: as §1

| Binder | SPOT peptide array binding signal intensity |
| --- | --- |
| NQARKPFLLPATELS | ≤ 0 |

Biological target: AgSho1
Assay: as above
How it was run: as §1

| Binder | SPOT peptide array binding signal intensity |
| --- | --- |
| NQARKPFLLPATELS | ≤ 0 |

Biological target: AgSla1-D1-D2
Assay: as above
How it was run: as §1

| Binder | SPOT peptide array binding signal intensity |
| --- | --- |
| NQARKPFLLPATELS | 3 |

Biological target: AgSla1-D3
Assay: as above
How it was run: as §1

| Binder | SPOT peptide array binding signal intensity |
| --- | --- |
| NQARKPFLLPATELS | 0.5 |

Biological target: CaAbp1-D1
Assay: as above
How it was run: as §1

| Binder | SPOT peptide array binding signal intensity |
| --- | --- |
| NQARKPFLLPATELS | 225 |

Biological target: CaAbp1-D2
Assay: as above
How it was run: as §1

| Binder | SPOT peptide array binding signal intensity |
| --- | --- |
| NQARKPFLLPATELS | 17 |

Biological target: CaBbc1
Assay: as above
How it was run: as §1

| Binder | SPOT peptide array binding signal intensity |
| --- | --- |
| NQARKPFLLPATELS | ≤ 0 |

Biological target: CaBem1-D1
Assay: as above
How it was run: as §1

| Binder | SPOT peptide array binding signal intensity |
| --- | --- |
| NQARKPFLLPATELS | ≤ 0 |

Biological target: CaBzz1-D1
Assay: as above
How it was run: as §1

| Binder | SPOT peptide array binding signal intensity |
| --- | --- |
| NQARKPFLLPATELS | ≤ 0 |

Biological target: CaBzz1-D2
Assay: as above
How it was run: as §1

| Binder | SPOT peptide array binding signal intensity |
| --- | --- |
| NQARKPFLLPATELS | ≤ 0 |

Biological target: CaCyk3
Assay: as above
How it was run: as §1

| Binder | SPOT peptide array binding signal intensity |
| --- | --- |
| NQARKPFLLPATELS | 1 |

Biological target: CaFus1
Assay: as above
How it was run: as §1

| Binder | SPOT peptide array binding signal intensity |
| --- | --- |
| NQARKPFLLPATELS | 228 |

Biological target: CaHof1
Assay: as above
How it was run: as §1

| Binder | SPOT peptide array binding signal intensity |
| --- | --- |
| NQARKPFLLPATELS | ≤ 0 |

Biological target: CaHse1
Assay: as above
How it was run: as §1

| Binder | SPOT peptide array binding signal intensity |
| --- | --- |
| NQARKPFLLPATELS | 4.75 |

Biological target: CaLsb1
Assay: as above
How it was run: as §1

| Binder | SPOT peptide array binding signal intensity |
| --- | --- |
| NQARKPFLLPATELS | 0.5 |

Biological target: CaLsb4
Assay: as above
How it was run: as §1

| Binder | SPOT peptide array binding signal intensity |
| --- | --- |
| NQARKPFLLPATELS | ≤ 0 |

Biological target: CaMyo5
Assay: as above
How it was run: as §1

| Binder | SPOT peptide array binding signal intensity |
| --- | --- |
| NQARKPFLLPATELS | 3.75 |

Biological target: CaNbp2
Assay: as above
How it was run: as §1

| Binder | SPOT peptide array binding signal intensity |
| --- | --- |
| NQARKPFLLPATELS | 100 |

Biological target: CaRvs167
Assay: as above
How it was run: as §1

| Binder | SPOT peptide array binding signal intensity |
| --- | --- |
| NQARKPFLLPATELS | 0.333 |

Biological target: CaRvs167-3
Assay: as above
How it was run: as §1

| Binder | SPOT peptide array binding signal intensity |
| --- | --- |
| NQARKPFLLPATELS | 4.5 |

Biological target: CaSho1
Assay: as above
How it was run: as §1

| Binder | SPOT peptide array binding signal intensity |
| --- | --- |
| NQARKPFLLPATELS | 28.5 |

Biological target: CaSla1-D1-D2
Assay: as above
How it was run: as §1

| Binder | SPOT peptide array binding signal intensity |
| --- | --- |
| NQARKPFLLPATELS | ≤ 0 |

Biological target: CaSla1-D3
Assay: as above
How it was run: as §1

| Binder | SPOT peptide array binding signal intensity |
| --- | --- |
| NQARKPFLLPATELS | ≤ 0 |

Biological target: ScAbp1
Assay: as above
How it was run: as §1

| Binder | SPOT peptide array binding signal intensity |
| --- | --- |
| NQARKPFLLPATELS | 59.5 |
